Experimental data as given in PubChem BioAssay (NCATS).
Several values for one entry are separate records, joined by “and”; a condition that tells them apart may be missing. Equal entries are not always repeated. Records with an inconclusive call do not appear. Activity calls are given as the source filed them. Unless noted, calls follow the shape of the dose curve; as a rule, active = well fitted curve in the direction sought with a large enough effect; inconclusive = small, poorly fitted or top-dose-only effect, or another doubt; inactive = no such curve, though single readings can be large; an effect the other way counts as inactive or inconclusive.

How the values were obtained:
[1] = MultiTox-Fluor Cytotoxicity Assay - LYMP1-001 - Dead Cells (AID 946);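 also: cells exposed to compound for 16 h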; also: potency is read from the fitted curve at half-maximal effect
Summary of the method: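 In this qHTS, 15 uM tetraoctylammonium bromide defined 100% and DMSO defined basal activity. Lymphoblastoid cells (LYMP1-001, 2500 per well) received compound for 16 hr at 37 C before a fluorogenic dead-cell substrate readout at 485/520 nm.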

[2] = Cell Viability - LYMP2-019 (AID 973); also: nearly all actives have a fitted effect of over 55% in size
Summary of the method: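 Human lymphoblastoid LYMP2-019 cells (2500/well) preincubated 5 h at 37 C, then treated 24 h at 37 C in complete medium. Viability by CellTiter-Glo ATP luminescence after 30 min at room temperature; AC50 from Hill fits.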

[3] = Cell Viability - LYMP2-008 (AID 980); also: nearly all actives have a fitted effect of over 60% in size
Summary of the method: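 LYMP2-008 lymphoblastoid cells (2500/well) plated 5 h, then treated 24 h at 37 C in complete medium. Viability read as intracellular ATP by CellTiter-Glo luminescence after 30 min at room temperature; AC50 from Hill fits.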

[4] = Cell Viability - LYMP2-012 (AID 982);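 also: cellular ATP by luciferase luminescence where a drop means cytotoxicity; cells exposed to compound for one day before reading; nearly all actives have a fitted effect of over 55% in size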; also: potency is read from the fitted curve at half-maximal effect
[5] = Cell Viability - LYMP2-014 (AID 983); also: series mostly up to about 92 µM; nearly all actives have a fitted effect of over 50% in size
Summary of the method: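 LYMP2-014 human lymphoblastoid cells, 2500/well, treated 24 h at 37 C in complete medium; viability by CellTiter-Glo ATP luminescence after 30 min at room temperature. AC50 from Hill fits of qHTS concentration-response; tetraoctylammonium bromide positive control.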

[6] = Cell Viability - LYMP2-016 (AID 984); also: nearly all actives have a fitted effect of over 55% in size; also: potency is read from the fitted curve at half-maximal effect
Summary of the method: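 Cells were seeded at 2500 per well and rested 5 hr before a 24 hr compound exposure at 37 C. Viability was then gauged as cellular ATP by luciferase luminescence, with AC50 values fitted to the Hill equation.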

[7] = Cell Viability - LYMP2-024 (AID 988); also: nearly all actives have a fitted effect of over 60% in size; also: potency is read from the fitted curve at half-maximal effect
Summary of the method: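 Human lymphoblastoid LYMP2-024 cells (2500/well) rested 5 hr, then treated with compound for 24 hr at 37 C in complete medium. Viability was measured as intracellular ATP by CellTiter-Glo luminescence. AC50 values came from Hill-equation fits.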

[8] = target: Estrogen receptor (Homo sapiens) (UniProt P03372); assay: qHTS assay for small molecule antagonists of estrogen receptor alpha signaling (AID 588513; active = well fitted curve in the direction sought with a large enough effect in the signal ratio, with a control signal flat, not every such curve was filed as active; the % refers to the signal ratio)
Summary of the method: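 Fluorescence from CCF4 substrate after 2 h at room temperature gave reporter activity; cells had been exposed to compound and 0.5nM 17-beta-estradiol for 18 h at 37 C. Hill-equation fitting yielded IC50 and maximal response.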

[9] = target: Glucocorticoid receptor (Homo sapiens) (UniProt P04150); assay: qHTS assay for small molecule antagonists of glucocorticoid receptor signaling (AID 588533; active = well fitted inhibition curve with a large enough effect in the signal ratio, with a control signal flat, not every such curve was filed as active; the % refers to the signal ratio;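 also: cells stimulated with 2 nM dexamethasone as agonist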)
Summary of the method: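 Antagonist-mode qHTS: compound titrations added to GRE-bla HeLa cells, then dexamethasone 2 nM final; 18 h, 37 C. CCF4 FRET fluorescence normalized to dexamethasone and DMSO; IC50 from Hill fit.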

[10] = target: Peroxisome proliferator-activated receptor delta (Homo sapiens) (UniProt Q03181); assay: qHTS assay for small molecule agonists of peroxisome proliferator-activated receptor delta signaling (AID 588534; calls by dose curve)
Summary of the method: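 Cells carrying a PPAR-delta beta-lactamase reporter were treated with compounds for 18 h at 37 °C in agonist mode. CCF4 fluorescence was read after 2 h; EC50 and efficacy from Hill fits.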

[11] = qHTS assay for small molecule disruptors of the mitochondrial membrane potential - 5 hr assay (AID 651755; calls by dose curve; also: nearly all actives have a fitted effect of over 40% in size)
Summary of the method: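 HepG2 cells (2,000/well), attached overnight, exposed to compound 5 hr at 37C, then Mito-MPS dye 30 min. Fluorescence read for monomers (490/535 nm) and aggregates (540/590 nm).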

[12] = Cell Viability - Jurkat (AID 426;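 active = dose-dependent loss of cell ATP signal giving a full or clear fitted curve, ranked by lower potency value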;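 also: potency is read from the fitted curve at half-maximal effect; cells exposed to compound for 40 hours at 37 °C before ATP read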); conditions: qHTS
Summary of the method: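 Jurkat (Clone E6-1) cells, 5000/well in complete medium, exposed to compounds for 40 hr at 37C; intracellular ATP measured by CellTiter-Glo luminescence after 20 min at room temperature. AC50 from Hill fits.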

[13] = Cell Viability - Hek293 (AID 427;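 active = compounds whose dose-response curve shows a full or clear partial loss of cell viability, called from curve shape rather than a numeric limit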;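 also: potency is read from the fitted curve at half-maximal effect; cells exposed to compound for 40 hours at 37 °C before reading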); conditions: qHTS
Summary of the method: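 AC50 values derive from Hill-modelled concentration-response of ATP-based luminescence, normalized between DMSO-only and 100 uM tamoxifen controls. Cells were exposed in complete culture medium for 40 hr at 37 °C before detection.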

[14] = Cell Viability - LYMP2-005 (AID 967); also: potency is read from the fitted curve at half-maximal effect
Summary of the method: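 Acute cytotoxicity is scored as a concentration-dependent drop in intracellular ATP in human lymphoblastoid LYMP2-005 cells after 24 h compound treatment. ATP is quantified by luciferase luminescence, and AC50 is derived by Hill-equation modelling.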

[15] = Cell Viability - LYMP2-013 (AID 970); also: nearly all actives have a fitted effect of over 55% in size; also: potency is read from the fitted curve at half-maximal effect
Summary of the method: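 Human lymphoblastoid LYMP2-013 cells, 2500/well, treated 24 h at 37 C in complete medium; viability as intracellular ATP by CellTiter-Glo luminescence after 30 min. AC50 from Hill fits of qHTS concentration-response.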

[16] = Cell Viability - LYMP2-017 (AID 972)
Summary of the method: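 LYMP2-017 human lymphoblastoid cells (2500/well) settled 5 hr at 37 C, then exposed to compound 24 hr at 37 C in complete medium. Viability taken as intracellular ATP by CellTiter-Glo luminescence after 30 min at RT; AC50 from Hill fits.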

[17] = Cell Viability - LYMP1-002 - Assay at 24 hr (AID 993); also: potency is read from the fitted curve at half-maximal effect
Summary of the method: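 Human lymphoblastoid LYMP1-002 cells (2500/well) treated 24 h at 37 °C; viability as intracellular ATP by CellTiter-Glo luminescence. Tetraoctylammonium bromide as positive control; AC50 from Hill-equation fits of qHTS concentration-response.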

[18] = qHTS assay for small molecule agonists of retinoid X receptor alpha signaling (AID 588544; calls by dose curve); conditions: HEK293T RXRa-UAS-bla, beta-lactamase reporter, 18 h; 530 nm emission
[19] = target: Retinoic acid receptor RXR-alpha (Homo sapiens) (UniProt P19793); assay: as above
[20] = target: Guanine nucleotide-binding protein G(i) subunit alpha-1 (Homo sapiens) (UniProt P63096); assay: qHTS Assay for Inhibitors of RGS12 GoLoco Motif Activity (Green Fluorophore) (AID 879);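 also: negative values mean loss of peptide binding seen as reduced polarization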
Summary of the method: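 Fluorescence polarization assay: 50 nM Gαi1 with 10 nM FITC-labeled RGS12 GoLoco peptide in 10 mM Tris pH 7.5, 150 mM NaCl, 0.1 mM GDP, 0.05% NP40, 10 min at room temperature with compound.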

Chain of Guanine nucleotide-binding protein G(i) subunit alpha-1 (Homo sapiens) (P63096 whole entry, looked up): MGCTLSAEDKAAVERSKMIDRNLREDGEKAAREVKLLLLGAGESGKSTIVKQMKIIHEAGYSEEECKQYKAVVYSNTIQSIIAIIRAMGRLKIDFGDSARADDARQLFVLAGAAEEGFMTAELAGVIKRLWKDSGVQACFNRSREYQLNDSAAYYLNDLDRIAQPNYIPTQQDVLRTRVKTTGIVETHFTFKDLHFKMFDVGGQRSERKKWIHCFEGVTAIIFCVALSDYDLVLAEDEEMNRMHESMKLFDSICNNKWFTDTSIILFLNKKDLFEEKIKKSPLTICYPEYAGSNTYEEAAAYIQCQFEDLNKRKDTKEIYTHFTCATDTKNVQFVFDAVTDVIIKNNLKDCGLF
Chain of Estrogen receptor (Homo sapiens) (P03372 whole entry, looked up): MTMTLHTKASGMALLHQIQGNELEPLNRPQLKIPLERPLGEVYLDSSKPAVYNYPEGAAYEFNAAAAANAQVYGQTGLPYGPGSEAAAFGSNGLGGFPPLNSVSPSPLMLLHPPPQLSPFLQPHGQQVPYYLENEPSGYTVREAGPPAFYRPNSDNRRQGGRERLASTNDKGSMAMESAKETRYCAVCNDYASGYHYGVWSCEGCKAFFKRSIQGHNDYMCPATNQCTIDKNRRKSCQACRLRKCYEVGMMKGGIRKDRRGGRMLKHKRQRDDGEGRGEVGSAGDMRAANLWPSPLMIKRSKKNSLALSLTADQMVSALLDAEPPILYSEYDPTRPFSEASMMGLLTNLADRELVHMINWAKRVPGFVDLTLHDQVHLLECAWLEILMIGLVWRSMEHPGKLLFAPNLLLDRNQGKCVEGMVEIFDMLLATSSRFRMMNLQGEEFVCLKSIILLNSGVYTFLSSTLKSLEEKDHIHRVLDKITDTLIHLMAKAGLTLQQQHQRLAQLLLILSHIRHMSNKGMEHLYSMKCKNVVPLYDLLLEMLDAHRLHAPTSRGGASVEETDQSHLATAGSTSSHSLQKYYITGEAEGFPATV
Chain of Retinoic acid receptor RXR-alpha (Homo sapiens) (P19793 whole entry, looked up): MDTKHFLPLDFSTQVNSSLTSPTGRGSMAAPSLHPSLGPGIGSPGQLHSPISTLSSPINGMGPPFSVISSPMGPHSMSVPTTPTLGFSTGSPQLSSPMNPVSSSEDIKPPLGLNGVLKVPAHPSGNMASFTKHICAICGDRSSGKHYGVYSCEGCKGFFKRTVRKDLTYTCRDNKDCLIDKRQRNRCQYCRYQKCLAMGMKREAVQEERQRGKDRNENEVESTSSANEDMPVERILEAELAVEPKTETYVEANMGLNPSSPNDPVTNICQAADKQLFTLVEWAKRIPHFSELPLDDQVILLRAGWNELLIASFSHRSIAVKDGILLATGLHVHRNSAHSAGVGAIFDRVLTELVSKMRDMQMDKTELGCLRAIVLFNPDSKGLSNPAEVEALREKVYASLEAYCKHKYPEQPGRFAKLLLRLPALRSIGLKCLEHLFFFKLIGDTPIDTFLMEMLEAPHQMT
Chain of Glucocorticoid receptor (Homo sapiens) (P04150 whole entry, looked up): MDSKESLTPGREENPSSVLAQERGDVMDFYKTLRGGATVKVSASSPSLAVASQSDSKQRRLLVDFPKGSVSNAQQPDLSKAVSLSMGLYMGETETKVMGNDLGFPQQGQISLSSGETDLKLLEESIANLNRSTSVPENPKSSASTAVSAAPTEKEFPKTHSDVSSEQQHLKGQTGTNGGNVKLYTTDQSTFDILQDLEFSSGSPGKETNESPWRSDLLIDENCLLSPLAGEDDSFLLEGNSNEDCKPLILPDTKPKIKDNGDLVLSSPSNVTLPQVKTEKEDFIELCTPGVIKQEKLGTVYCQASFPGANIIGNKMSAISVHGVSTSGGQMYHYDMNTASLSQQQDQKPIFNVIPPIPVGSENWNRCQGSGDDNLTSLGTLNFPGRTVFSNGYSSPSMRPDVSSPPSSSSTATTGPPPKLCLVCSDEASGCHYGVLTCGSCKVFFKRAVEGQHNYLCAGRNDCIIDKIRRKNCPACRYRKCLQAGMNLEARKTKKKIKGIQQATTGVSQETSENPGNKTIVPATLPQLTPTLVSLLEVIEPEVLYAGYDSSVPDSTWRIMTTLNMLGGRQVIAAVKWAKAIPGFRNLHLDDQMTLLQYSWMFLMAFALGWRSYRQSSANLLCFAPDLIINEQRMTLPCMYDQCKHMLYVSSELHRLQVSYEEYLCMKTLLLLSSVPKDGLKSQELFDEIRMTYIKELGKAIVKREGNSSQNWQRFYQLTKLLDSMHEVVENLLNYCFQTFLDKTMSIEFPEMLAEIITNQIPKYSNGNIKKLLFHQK
Chain of Peroxisome proliferator-activated receptor delta (Homo sapiens) (Q03181 whole entry, looked up): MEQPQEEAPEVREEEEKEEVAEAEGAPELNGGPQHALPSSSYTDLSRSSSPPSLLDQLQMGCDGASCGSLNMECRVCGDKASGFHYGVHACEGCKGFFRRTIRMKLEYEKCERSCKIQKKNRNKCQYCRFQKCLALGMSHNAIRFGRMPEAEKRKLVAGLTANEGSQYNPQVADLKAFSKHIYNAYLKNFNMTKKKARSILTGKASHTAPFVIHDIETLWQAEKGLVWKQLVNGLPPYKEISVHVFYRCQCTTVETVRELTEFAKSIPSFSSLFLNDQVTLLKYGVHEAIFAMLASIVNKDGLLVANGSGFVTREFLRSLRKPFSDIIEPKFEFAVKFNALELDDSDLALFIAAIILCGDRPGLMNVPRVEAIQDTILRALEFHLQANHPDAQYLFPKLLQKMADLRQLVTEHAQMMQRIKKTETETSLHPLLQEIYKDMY

ClC1=C(Cl)C2(Cl)C3C(Cl)C=CC3C1(Cl)C2(Cl)Cl (stereo not drawn)
active: Potency [1] 50.1 µM
inactive: Potency [2] | Potency [3] | Potency [4] | Potency [5] | Potency [6] | Potency [7] | Potency [8] | Potency [9] | outcome [10] | Potency [11]

COP(=S)(OC)Oc1ccc([N+](=O)[O-])cc1
inactive: Potency [12] > 92 µM | Potency [13] > 92 µM | Potency [1] | Potency [14] | Potency [15] | Potency [16] | Potency [2] | Potency [3] | Potency [5] | Potency [6] | Potency [7] | Potency [17] | Potency [8] | outcome [10] | Potency [19] | Potency [11]
-22.5% and 4.79%: max response [18]

C=CCc1ccc(OC)cc1
inactive: Potency [12] > 92 µM | Potency [13] > 92 µM | Potency [1] | Potency [14] | Potency [15] | Potency [16] | Potency [2] | Potency [3] | Potency [4] | Potency [5] | Potency [6] | Potency [7] | Potency [17] | outcome [10] | Potency [19]
-5.04%: max response [18]

O=S1OCC2C(CO1)C1(Cl)C(Cl)=C(Cl)C2(Cl)C1(Cl)Cl (stereo not drawn)
inactive: Potency [2] | Potency [3] | Potency [5] | Potency [8] | Potency [19]
-15.4%: max response [18]

COC(=O)NC(=S)Nc1ccccc1NC(=S)NC(=O)OC
18.1% and -8.17%: max response [18]
inactive: Potency [13] > 92 µM | Potency [1] | Potency [14] | Potency [15] | Potency [16] | Potency [2] | Potency [3] | Potency [4] | Potency [5] | Potency [6] | Potency [7] | Potency [17] | Potency [8] | Potency [9] | outcome [10] | Potency [19] | Potency [11]

c1ccc(N=Nc2ccccc2)cc1
8.95% and -1.18%: max response [18]
inactive: Potency [13] > 92 µM | Potency [1] | Potency [14] | Potency [4] | Potency [5] | Potency [6] | Potency [7] | Potency [17] | Potency [9] | Potency [19] | Potency [11]
active: Potency [12] 47.9 µM

ClC1=C(Cl)C2(Cl)C3C4CC(C5OC45)C3C1(Cl)C2(Cl)Cl (stereo not drawn)
active: Potency [1] 31.6 µM | Potency [14] 20 µM | Potency [15] 39.8 µM | Potency [4] 39.8 µM | Potency [6] 50.1 µM | Potency [7] 39.8 µM | Potency [17] 12.6 µM
inactive: Potency [13] > 92 µM | Potency [8] | Potency [9] | outcome [10] | Potency [11]

NC[C@H](O)c1ccc(O)cc1
inactive: outcome [20]

CC[C@@]1(c2ccc(N)cc2)CCC(=O)NC1=O
inactive: outcome [20]

C[N+]1(C)[C@@H]2CC[C@H]1CC(OC(=O)[C@@H](CO)c1ccccc1)C2 (stereo partly drawn)
inactive: outcome [20]

C[C@]12CC[C@H](O)C[C@@H]1CC[C@H]1[C@H]2CC[C@]2(C)C(=O)CC[C@@H]12
inactive: outcome [20]

C[C@H](NC(C)(C)C)C(=O)c1cccc(Cl)c1
inactive: outcome [20]

COc1ccc(OC)c([C@H](O)[C@H](C)N)c1
inactive: outcome [20]

COc1ccc2c(c1OC)C(=O)O[C@H]2[C@H]1c2cc3c(cc2CCN1C)OCO3
inactive: outcome [20]

C#CCN(C)[C@@H](C)Cc1ccccc1
inactive: outcome [20]

CS(=N)(=O)CC[C@@H](N)C(=O)O (stereo partly drawn)
inactive: outcome [20]

CN1CC[C@]2(C)c3cc(O)ccc3N(C)[C@@H]12
inactive: outcome [20]
